Experiments:
Assay in all cases: log2 ratio of Biotin-Ahx-Ub-VS probe labelling (fragment/DMSO); higher = less target engagement (more negative = stronger competition), active = hit call of the paper (q ≤ 0.05, log2 ratio ≤ -1)
Details in all cases: compound concentration: 200 uM; treatment time: 3 h
[1] = biological target: USP16 (UniProt Q9Y5T5)
Procedure, shortened: (§1)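 Global-median-normalised Spectronaut label-free quantities were compared by unpaired t-test, and values are average log2 ratios of fragment over vehicle. Only proteins with ≥2 unique peptides were used. HEK293T lysate (495 µg per sample) was treated in triplicate with fragment at 200 µM or vehicle for 3 h and then with Biotin-Ahx-Ub-VS at 0.5 µM final for 1 h. Labelled DUBs were then NeutrAvidin-enriched, digested with LysC and trypsin, and run by diaPASEF LC-MS/MS.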

[2] = biological target: T1, USP19 (UniProt O94966)
T1 sequence (whole entry): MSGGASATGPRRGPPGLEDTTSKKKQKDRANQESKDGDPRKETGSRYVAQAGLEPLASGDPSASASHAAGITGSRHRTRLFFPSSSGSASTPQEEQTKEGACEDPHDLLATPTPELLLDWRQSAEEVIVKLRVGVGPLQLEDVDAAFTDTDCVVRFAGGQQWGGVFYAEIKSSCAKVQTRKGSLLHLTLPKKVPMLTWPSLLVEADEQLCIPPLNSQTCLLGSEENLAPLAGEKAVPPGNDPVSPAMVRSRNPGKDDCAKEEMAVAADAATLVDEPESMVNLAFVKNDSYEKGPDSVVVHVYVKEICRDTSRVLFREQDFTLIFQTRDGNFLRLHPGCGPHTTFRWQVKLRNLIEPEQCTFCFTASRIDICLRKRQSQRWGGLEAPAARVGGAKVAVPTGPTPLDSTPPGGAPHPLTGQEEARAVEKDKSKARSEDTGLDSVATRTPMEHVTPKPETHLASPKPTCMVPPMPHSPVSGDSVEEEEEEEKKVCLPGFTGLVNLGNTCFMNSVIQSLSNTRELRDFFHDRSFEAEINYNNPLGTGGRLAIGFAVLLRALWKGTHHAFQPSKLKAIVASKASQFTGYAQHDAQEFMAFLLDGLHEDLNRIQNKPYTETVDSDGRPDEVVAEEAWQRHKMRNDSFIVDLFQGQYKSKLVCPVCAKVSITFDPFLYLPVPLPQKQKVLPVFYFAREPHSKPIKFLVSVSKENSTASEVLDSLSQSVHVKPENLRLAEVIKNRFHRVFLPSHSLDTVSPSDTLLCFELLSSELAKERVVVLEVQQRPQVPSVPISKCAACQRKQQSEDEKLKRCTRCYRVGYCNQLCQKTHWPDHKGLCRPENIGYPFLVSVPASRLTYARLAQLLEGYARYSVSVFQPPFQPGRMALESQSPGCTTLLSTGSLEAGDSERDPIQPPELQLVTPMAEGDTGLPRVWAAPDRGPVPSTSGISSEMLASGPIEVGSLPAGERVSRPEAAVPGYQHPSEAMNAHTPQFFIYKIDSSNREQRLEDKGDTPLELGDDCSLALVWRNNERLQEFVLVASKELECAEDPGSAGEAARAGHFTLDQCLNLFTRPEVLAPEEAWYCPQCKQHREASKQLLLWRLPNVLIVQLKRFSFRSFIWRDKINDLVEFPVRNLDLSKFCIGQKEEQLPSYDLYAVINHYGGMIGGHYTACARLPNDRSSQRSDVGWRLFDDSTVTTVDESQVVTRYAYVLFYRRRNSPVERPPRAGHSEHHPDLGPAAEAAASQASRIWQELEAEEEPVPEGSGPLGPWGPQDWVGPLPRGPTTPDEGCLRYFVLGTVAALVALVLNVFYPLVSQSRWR
Procedure, shortened: as §1

[3] = biological target: USP24 (UniProt Q9UPU5)
Procedure, shortened: as §1

[4] = biological target: T2, USP25 (UniProt Q9UHP3)
T2 sequence (whole entry): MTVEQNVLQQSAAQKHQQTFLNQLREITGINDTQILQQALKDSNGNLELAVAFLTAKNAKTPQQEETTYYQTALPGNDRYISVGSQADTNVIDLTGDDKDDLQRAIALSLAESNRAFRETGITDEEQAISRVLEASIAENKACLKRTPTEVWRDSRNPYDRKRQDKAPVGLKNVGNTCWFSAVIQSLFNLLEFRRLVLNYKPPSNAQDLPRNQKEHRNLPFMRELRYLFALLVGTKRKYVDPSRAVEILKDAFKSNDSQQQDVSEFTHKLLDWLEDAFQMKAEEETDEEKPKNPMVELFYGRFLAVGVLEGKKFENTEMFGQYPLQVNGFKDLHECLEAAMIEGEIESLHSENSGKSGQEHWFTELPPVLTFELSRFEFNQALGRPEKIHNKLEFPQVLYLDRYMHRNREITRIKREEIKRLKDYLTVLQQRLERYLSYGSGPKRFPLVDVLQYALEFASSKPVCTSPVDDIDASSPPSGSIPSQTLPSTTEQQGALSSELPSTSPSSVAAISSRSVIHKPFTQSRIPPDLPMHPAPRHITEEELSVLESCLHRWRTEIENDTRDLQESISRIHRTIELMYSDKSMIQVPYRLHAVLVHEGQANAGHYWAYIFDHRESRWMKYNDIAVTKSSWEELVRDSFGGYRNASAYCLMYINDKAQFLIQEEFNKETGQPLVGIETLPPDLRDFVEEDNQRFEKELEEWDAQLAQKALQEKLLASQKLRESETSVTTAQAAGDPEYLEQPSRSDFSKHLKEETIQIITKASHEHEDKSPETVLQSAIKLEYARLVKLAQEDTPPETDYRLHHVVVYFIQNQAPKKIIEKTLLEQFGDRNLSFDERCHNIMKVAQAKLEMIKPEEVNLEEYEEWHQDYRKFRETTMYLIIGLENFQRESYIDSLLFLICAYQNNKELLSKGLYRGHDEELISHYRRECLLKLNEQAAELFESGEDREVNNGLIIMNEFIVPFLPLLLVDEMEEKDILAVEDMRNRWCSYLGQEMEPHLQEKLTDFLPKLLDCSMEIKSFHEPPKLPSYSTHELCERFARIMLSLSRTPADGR
Procedure, shortened: as §1

[5] = biological target: T3, USP28 (UniProt Q96RU2)
T3 sequence (whole entry): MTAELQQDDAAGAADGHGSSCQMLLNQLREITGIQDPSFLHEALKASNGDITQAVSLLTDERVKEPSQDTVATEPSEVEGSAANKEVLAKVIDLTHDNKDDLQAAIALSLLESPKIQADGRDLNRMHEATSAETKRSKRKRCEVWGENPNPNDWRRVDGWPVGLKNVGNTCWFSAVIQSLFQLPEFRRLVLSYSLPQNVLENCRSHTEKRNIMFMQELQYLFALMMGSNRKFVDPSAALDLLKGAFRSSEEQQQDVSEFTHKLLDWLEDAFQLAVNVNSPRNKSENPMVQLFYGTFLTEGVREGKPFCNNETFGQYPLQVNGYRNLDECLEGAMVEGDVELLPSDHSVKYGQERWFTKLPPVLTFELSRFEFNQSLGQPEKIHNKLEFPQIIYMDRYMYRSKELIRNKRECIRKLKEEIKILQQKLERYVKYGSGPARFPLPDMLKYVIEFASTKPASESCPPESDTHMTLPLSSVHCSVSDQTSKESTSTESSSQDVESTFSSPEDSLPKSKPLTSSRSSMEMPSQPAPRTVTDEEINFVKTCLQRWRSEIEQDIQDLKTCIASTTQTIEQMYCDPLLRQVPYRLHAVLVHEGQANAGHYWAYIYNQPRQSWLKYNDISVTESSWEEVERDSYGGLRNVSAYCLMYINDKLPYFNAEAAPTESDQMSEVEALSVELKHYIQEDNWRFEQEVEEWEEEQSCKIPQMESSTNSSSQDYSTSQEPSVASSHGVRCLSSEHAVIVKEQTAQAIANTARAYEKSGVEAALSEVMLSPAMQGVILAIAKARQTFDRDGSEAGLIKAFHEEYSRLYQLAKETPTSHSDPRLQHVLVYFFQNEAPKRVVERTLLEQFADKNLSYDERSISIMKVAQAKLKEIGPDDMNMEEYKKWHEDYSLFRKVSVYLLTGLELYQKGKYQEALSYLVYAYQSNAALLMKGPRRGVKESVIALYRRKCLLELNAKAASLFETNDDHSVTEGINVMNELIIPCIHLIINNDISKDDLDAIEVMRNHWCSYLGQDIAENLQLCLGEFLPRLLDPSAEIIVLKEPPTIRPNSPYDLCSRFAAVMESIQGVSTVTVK
Procedure, shortened: as §1

Measured: log2 ratio of Biotin-Ahx-Ub-VS probe labelling

USP16, sequence (Q9Y5T5 whole entry, looked up, the tested form may be a part): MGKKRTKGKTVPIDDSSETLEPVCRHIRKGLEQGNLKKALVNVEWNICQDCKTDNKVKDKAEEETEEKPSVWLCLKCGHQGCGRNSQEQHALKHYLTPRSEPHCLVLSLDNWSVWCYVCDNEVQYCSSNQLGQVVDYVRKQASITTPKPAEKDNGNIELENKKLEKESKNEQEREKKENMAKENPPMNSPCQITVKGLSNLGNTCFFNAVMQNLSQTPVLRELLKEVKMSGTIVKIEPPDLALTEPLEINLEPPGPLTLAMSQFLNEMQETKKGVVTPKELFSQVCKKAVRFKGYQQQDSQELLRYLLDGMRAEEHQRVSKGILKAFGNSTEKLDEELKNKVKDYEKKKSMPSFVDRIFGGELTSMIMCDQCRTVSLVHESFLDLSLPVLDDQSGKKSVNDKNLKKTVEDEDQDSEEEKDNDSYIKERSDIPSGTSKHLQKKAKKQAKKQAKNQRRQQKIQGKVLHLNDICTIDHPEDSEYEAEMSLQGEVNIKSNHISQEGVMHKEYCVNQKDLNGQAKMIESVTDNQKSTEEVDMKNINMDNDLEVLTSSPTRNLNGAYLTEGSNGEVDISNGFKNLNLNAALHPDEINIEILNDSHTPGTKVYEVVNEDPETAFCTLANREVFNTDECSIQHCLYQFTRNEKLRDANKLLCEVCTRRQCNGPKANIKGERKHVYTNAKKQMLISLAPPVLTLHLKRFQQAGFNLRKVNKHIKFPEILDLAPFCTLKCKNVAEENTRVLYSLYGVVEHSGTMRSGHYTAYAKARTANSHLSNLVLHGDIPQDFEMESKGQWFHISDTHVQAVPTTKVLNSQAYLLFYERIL
USP24, sequence (Q9UPU5 whole entry): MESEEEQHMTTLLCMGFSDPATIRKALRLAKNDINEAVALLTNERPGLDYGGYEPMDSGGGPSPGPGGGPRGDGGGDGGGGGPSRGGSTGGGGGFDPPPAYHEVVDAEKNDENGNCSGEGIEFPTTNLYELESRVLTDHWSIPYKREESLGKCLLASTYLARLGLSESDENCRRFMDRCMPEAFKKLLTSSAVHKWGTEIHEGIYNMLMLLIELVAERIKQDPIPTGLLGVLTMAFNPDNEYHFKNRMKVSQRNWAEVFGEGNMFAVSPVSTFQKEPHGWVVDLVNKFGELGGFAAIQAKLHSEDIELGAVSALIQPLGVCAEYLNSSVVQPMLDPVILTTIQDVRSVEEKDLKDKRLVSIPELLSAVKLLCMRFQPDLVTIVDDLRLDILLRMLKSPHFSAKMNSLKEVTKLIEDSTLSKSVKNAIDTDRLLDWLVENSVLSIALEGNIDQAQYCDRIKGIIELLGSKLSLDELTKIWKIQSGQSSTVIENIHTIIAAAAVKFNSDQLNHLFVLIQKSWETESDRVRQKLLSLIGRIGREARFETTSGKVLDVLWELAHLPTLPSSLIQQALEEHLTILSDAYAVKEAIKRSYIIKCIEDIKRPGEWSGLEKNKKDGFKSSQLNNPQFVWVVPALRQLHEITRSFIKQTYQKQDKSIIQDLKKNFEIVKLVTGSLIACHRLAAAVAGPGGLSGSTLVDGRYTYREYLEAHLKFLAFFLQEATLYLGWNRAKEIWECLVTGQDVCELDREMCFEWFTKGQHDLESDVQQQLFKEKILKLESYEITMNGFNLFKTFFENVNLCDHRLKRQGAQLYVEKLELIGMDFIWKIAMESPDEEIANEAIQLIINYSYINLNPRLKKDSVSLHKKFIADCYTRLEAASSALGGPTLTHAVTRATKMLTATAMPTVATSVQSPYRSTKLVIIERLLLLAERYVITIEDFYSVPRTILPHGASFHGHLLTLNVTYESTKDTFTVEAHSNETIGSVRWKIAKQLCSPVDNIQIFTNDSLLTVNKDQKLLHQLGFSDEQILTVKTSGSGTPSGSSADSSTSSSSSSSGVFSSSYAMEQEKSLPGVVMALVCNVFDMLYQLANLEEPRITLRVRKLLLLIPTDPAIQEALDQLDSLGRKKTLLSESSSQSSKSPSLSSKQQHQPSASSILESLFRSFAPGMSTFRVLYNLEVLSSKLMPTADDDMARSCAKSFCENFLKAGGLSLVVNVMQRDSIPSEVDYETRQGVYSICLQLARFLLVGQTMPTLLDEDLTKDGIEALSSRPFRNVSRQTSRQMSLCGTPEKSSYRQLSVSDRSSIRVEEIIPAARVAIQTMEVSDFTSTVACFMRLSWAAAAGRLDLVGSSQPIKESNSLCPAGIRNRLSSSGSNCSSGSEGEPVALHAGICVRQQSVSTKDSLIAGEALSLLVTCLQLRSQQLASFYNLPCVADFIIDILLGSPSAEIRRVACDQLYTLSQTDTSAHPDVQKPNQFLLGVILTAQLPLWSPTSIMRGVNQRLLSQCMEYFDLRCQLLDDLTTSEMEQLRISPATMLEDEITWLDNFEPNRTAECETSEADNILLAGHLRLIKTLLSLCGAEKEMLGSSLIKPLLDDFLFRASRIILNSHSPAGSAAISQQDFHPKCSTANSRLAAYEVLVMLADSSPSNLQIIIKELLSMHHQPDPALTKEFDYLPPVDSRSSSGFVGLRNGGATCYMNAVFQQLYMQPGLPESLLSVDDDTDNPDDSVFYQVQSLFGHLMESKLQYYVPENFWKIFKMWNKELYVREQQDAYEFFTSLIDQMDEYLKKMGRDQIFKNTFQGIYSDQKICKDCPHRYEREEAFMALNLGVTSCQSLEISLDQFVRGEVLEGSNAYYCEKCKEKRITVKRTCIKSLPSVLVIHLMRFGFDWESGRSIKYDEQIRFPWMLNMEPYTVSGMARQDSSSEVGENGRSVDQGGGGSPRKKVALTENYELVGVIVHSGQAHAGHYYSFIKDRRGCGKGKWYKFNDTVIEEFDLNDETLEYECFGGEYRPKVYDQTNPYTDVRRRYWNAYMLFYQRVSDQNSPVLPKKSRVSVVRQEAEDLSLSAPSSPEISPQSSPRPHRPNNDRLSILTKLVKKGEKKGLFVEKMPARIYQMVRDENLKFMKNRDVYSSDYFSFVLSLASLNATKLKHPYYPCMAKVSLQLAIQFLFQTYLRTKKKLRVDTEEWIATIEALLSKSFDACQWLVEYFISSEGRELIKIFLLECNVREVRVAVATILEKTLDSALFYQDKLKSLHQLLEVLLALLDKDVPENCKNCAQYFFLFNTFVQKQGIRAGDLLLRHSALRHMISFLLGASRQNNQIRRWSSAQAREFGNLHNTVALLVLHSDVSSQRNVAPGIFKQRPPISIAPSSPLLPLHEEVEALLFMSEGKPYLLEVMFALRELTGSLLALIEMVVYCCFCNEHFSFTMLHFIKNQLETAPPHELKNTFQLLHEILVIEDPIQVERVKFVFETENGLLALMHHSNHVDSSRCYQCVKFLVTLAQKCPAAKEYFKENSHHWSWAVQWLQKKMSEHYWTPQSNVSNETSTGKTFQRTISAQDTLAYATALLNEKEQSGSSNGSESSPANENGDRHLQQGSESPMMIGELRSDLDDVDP

O=C(CCl)N1CCC(c2nc3ccccc3o2)CC1
inactive: [1] 0.149 | [2] -0.537 | [3] -0.503 | [4] -0.466 | [5] -0.736
